Records with an inconclusive call do not appear. Active and inactive are the calls of the source. Calls come from the whole dose curve; as a rule, active = well fitted inhibition curve with a large enough effect; inconclusive = small, poorly fitted or top-dose-only effect; inactive = flat fitted curve, though single readings scatter.
Columns and labels:
Assay in all cases: qHTS profiling for inhibitors of Plasmodium falciparum proliferation (AID 504749); note: nearly all actives have a fitted effect of over 60% in size
AA1029 = conditions: P. falciparum in erythrocytes, SYBR Green DNA, 72 h; series mostly up to 28.7 µM
How it was run: (§1)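 Three-day growth assay of blood-stage parasites in erythrocytes (0.3% parasitemia, 2.5% hematocrit) at 37 C, 5% CO2, quantified by SYBR Green DNA staining after overnight detergent lysis.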

AS120 = conditions: P. falciparum in erythrocytes, SYBR Green DNA, 72 h; series mostly up to 28.7 µM
How it was run: as §1

ATS189 = conditions: P. falciparum in erythrocytes, SYBR Green DNA, 72 h; series mostly up to 28.7 µM
How it was run: as §1

ATS95 = conditions: P. falciparum in erythrocytes, SYBR Green DNA, 72 h; series mostly up to 28.7 µM
How it was run: as §1

C2A = conditions: P. falciparum in erythrocytes, SYBR Green DNA, 72 h; series mostly up to 28.7 µM
How it was run: as §1

CP185 = conditions: P. falciparum in erythrocytes, SYBR Green DNA, 72 h; series mostly up to 28.7 µM
How it was run: as §1

CP191 = conditions: P. falciparum in erythrocytes, SYBR Green DNA, 72 h; series mostly up to 28.7 µM
How it was run: as §1

CP192 = conditions: P. falciparum in erythrocytes, SYBR Green DNA, 72 h; series mostly up to 28.7 µM
How it was run: as §1

CP194 = conditions: P. falciparum in erythrocytes, SYBR Green DNA, 72 h; series mostly up to 28.7 µM
How it was run: as §1

CP201 = conditions: P. falciparum in erythrocytes, SYBR Green DNA, 72 h; series mostly up to 28.7 µM
How it was run: as §1

CP203 = conditions: P. falciparum in erythrocytes, SYBR Green DNA, 72 h; series mostly up to 28.7 µM
How it was run: as §1

CP211 = conditions: P. falciparum in erythrocytes, SYBR Green DNA, 72 h; series mostly up to 28.7 µM
How it was run: as §1

CP215 = conditions: P. falciparum in erythrocytes, SYBR Green DNA, 72 h; series mostly up to 28.7 µM
How it was run: as §1

CP217 = conditions: P. falciparum in erythrocytes, SYBR Green DNA, 72 h; series mostly up to 28.7 µM
How it was run: as §1

CP237 = conditions: P. falciparum in erythrocytes, SYBR Green DNA, 72 h; series mostly up to 28.7 µM
How it was run: as §1

CP238 = conditions: P. falciparum in erythrocytes, SYBR Green DNA, 72 h; series mostly up to 28.7 µM
How it was run: as §1

CP247 = conditions: P. falciparum in erythrocytes, SYBR Green DNA, 72 h; series mostly up to 28.7 µM
How it was run: as §1

CP250 = conditions: P. falciparum in erythrocytes, SYBR Green DNA, 72 h; series mostly up to 12.8 µM
How it was run: as §1

Measured: Potency
Potency is the fitted concentration of half-maximal effect.

CO[C@@H](COC(N)=O)C1=C(N2CC2)C(=O)C(C)=C(N2CC2)C1=O
active: AA1029 1410 nM | AS120 891 nM | ATS189 2820 nM | ATS95 1410 nM | C2A 794 nM | CP185 794 nM | CP191 708 nM | CP192 1690 nM | CP194 1690 nM | CP201 3380 nM | CP203 1510 nM | CP211 675 nM | CP215 1900 nM | CP217 3160 nM | CP237 1260 nM | CP238 1410 nM | CP247 708 nM | CP250 1410 nM
